Records with an inconclusive call do not appear. The source made the active and inactive calls. Unless noted, calls come from the whole dose curve; as a rule, active = well fitted curve in the direction sought with a large enough effect in the repeat runs; inconclusive = weak or mixed curves; inactive = no such curve, though single readings can be large; an effect the other way counts as inactive or inconclusive.
What was measured:
[1] = qHTS assay to identify small molecule agonists of the estrogen receptor alpha (ER-alpha) signaling pathway in the presence of an antagonist - cell viability counter screen (AID 1259386);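 note: series mostly up to about 92 µM; cells exposed to compounds for 22 h at 37 °C before the viability read; nearly all actives have a fitted effect of over 30% in size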
Outline: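 Steps: 5-day stripped-FBS culture; seed and incubate 24hr; add ICI-182,780 (10.0nM final); pin 15-point compound titration; incubate 22hr at 37C; add CellTiter-Fluor at 21hr; read fluorescence.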

[2] = target: Progesterone receptor (Homo sapiens) (UniProt P06401); assay: qHTS assay to identify small molecule agonists of the progesterone receptor (PR) signaling pathway (AID 1346784; calls by dose curve; note: nearly all actives have a fitted effect of over 30% in size)
Outline: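 Reporter assay, GripTite PR-UAS-bla HEK 293T cells: 16 hr exposure to DMSO-dissolved compounds at 37C, 5% CO2, in steroid-depleted (2% charcoal-stripped FBS) medium; beta-lactamase measured by FRET fluorescence.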

[3] = target: Progesterone receptor (Homo sapiens) (UniProt P06401); assay: qHTS assay to identify small molecule antagonists of the progesterone receptor (PR) signaling pathway (AID 1346795; active = well fitted inhibition curve with a large enough effect in the signal ratio in the repeat runs, not every such curve was filed as active; the % refers to the signal ratio)
Outline: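 Stimulus R5020 at 1 nM final; cells HEK293T PR-UAS-bla; medium with 2% charcoal-stripped FBS; compound exposure 16 hr at 37C, 5% CO2; detection by FRET beta-lactamase substrate, 2 hr, room temperature.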

[4] = qHTS assay to identify small molecule antagonists of the progesterone receptor (PR) signaling pathway - cell viability counter screen (AID 1346798); note: nearly all actives have a fitted effect of over 50% in size; note: potency is the fitted concentration of half-maximal effect; for activity change, negative = cytotoxicity: series mostly up to about 92 µM
Outline: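 In the same plates used for the beta-lactamase readout, cell viability of compound- and R5020-treated PR-UAS-bla HEK293T cells (16 hr, 37C) was assessed by CellTiter-Glo luminescence.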

[5] = qHTS assay to identify small molecule agonists of the progesterone receptor (PR) signaling pathway - cell viability counter screen (AID 1346799; calls by dose curve; note: nearly all actives have a fitted effect of over 45% in size; note: potency is the fitted concentration of half-maximal effect)
Outline: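 Multiplexed viability read: CellTiter-Glo luminescence, 30 min RT, following LiveBLAzer FRET measurement on PR-UAS-bla HEK293T cells exposed to compounds 16 hr.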

[6] = qHTS assay to identify small molecule antagonists of the TGF-beta/Smad signaling pathway - cell viability counter screen (AID 1346824); note: nearly all actives have a fitted effect of over 50% in size
Outline: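 Cytotoxicity counter-screen run in the same wells as the beta-lactamase Smad reporter read: CellTiter-Glo luminescence after 30 min at room temperature. HEK 293T SBE-bla cells had 5 hr compound exposure at 37 C with TGF-beta1 (0.25 ng/mL stock).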

[7] = qHTS assay to identify small molecule agonists of the TGF-beta/Smad signaling pathway - cell viability counter screen (AID 1346829); note: top concentration of the series differs between compounds; nearly all actives have a fitted effect of over 45% in size
Outline: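 Tox21 qHTS format: SBE-bla HEK 293T cells treated with DMSO-dissolved compounds for 5 hr; CellTiter-Glo luminescence after 30 min at room temperature.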

[8] = qHTS assay to identify small molecule agonists of the TGF-beta/Smad signaling pathway (AID 1346859; active = well fitted activation curve with a large enough effect in the signal ratio in the repeat runs, not every such curve was filed as active; the % refers to the signal ratio; note: series mostly up to about 77 µM)
Outline: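 Screening used HEK 293T SBE-bla cells at 4,000/well. Test agents: 5 hr, 37 C. Detection: FRET substrate, 2 hr RT, then excitation 405 nm with emissions at 460 and 530 nm.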

[9] = target: Thyrotropin-releasing hormone receptor (Homo sapiens) (UniProt P34981); assay: qHTS assay to identify small molecule antagonists of the thyrotropin-releasing hormone receptor (TRHR) signaling pathway (AID 1346877; active = well fitted inhibition curve with a large enough effect in the repeat runs, not every such curve was filed as active; note: series mostly up to about 51 µM)
Outline: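 Human TRHR in HEK293 cells; inhibition of the intracellular calcium rise triggered by 1 nM TRH was followed by fluorescence over 3 min. Compounds were run at 15 concentrations, three replicates each.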

[10] = target: Thyrotropin-releasing hormone receptor (Homo sapiens) (UniProt P34981); assay: qHTS assay to identify small molecule agonists of the thyrotropin-releasing hormone receptor (TRHR) signaling pathway (AID 1346891; calls by dose curve; note: series mostly up to about 58 µM)
Outline: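 Readout was intracellular calcium fluorescence in TRHR-Hek293 cells. Cells were incubated 18 h, dye-loaded 2 h at 37 °C, and treated with compound in agonist mode.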

[11] = Human pregnane X receptor (PXR) small molecule agonists, qHTS cell viability counter screen (AID 1346977); note: nearly all actives have a fitted effect of over 50% in size
Outline: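 In each well, the PXR reporter HepG2 line was checked for viability: CellTiter-Fluor reagent added 23hr post-dosing, fluorescence read after 1hr incubation at 37C.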

[12] = Caspase-3/7 induction in HepG2 cells by small molecules, qHTS assay (AID 1346978); note: nearly all actives have a fitted effect of over 15% in size
Outline: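 Caspase-3/7 induction was measured by Caspase-Glo 3/7 luminescence (30 min, room temperature) after a 17 hr compound exposure of wild-type HepG2 cells seeded at 2,000 per well and pre-incubated 5 hr.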

[13] = Caspase-3/7 induction in CHO-K1 cells by small molecules, qHTS cell viability counter screen (AID 1346979); note: nearly all actives have a fitted effect of over 35% in size
Outline: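 Following a 5hr settling period, CHO-K1 cells at 1,500 per well received DMSO-dissolved compounds. Cell viability was quantified 16hr later by CellTiter-Fluor fluorescence, measured after 1hr with reagent at 37C.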

[14] = Caspase-3/7 induction in CHO-K1 cells by small molecules, qHTS assay (AID 1346980); note: nearly all actives have a fitted effect of over 15% in size
Outline: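 Luminescent Caspase-Glo 3/7 read (30min, room temperature) quantified apoptosis induction. Cells were wild-type CHO-K1, treated with compound for 17hr at 37 C and 5% CO2.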

[15] = Caspase-3/7 induction in HepG2 cells by small molecules, qHTS cell viability counter screen (AID 1346981); note: series mostly up to about 92 µM; nearly all actives have a fitted effect of over 30% in size
Outline: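 The parent HepG2 line is plated at 2,000 cells per well and rested 5 hr before compound pinning from DMSO stocks. Following a 16-hr treatment at 37 C, a fluorogenic live-cell substrate (CellTiter-Fluor) reports viability after 1 hr.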

[16] = target: Thyrotropin receptor (Homo sapiens) (UniProt P16473); assay: qHTS assay to identify small molecule antagonists of the thyroid stimulating hormone receptor (TSHR) signaling pathway (AID 1259385; calls by dose curve; note: nearly all actives have a fitted effect of over 20% in size)
Outline: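 Antagonist mode: compound-treated TSHR-expressing HEK293 cells were stimulated with 1.5 ng/mL TSH (final) in presence of Ro20-1724 for 30 min at RT. HTRF cAMP detection after 1 h; each compound tested at 15 concentrations, triplicate.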

[17] = target: Nuclear receptor subfamily 1 group I member 2 (Homo sapiens) (UniProt O75469); assay: Human pregnane X receptor (PXR) small molecule agonists, qHTS assay (AID 1346982); note: nearly all actives have a fitted effect of over 35% in size
Outline: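 After plating in 5% charcoal-stripped FBS and a 5 hr rest, PXR-Luc HepG2 cells received compounds in DMSO. Following 24 hr at 37 C, ONE-Glo was added and light output read.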
% is set by controls: 0 for no effect and ±100 for the full control effect.

Thyrotropin receptor (Homo sapiens), sequence (P16473 whole entry, looked up): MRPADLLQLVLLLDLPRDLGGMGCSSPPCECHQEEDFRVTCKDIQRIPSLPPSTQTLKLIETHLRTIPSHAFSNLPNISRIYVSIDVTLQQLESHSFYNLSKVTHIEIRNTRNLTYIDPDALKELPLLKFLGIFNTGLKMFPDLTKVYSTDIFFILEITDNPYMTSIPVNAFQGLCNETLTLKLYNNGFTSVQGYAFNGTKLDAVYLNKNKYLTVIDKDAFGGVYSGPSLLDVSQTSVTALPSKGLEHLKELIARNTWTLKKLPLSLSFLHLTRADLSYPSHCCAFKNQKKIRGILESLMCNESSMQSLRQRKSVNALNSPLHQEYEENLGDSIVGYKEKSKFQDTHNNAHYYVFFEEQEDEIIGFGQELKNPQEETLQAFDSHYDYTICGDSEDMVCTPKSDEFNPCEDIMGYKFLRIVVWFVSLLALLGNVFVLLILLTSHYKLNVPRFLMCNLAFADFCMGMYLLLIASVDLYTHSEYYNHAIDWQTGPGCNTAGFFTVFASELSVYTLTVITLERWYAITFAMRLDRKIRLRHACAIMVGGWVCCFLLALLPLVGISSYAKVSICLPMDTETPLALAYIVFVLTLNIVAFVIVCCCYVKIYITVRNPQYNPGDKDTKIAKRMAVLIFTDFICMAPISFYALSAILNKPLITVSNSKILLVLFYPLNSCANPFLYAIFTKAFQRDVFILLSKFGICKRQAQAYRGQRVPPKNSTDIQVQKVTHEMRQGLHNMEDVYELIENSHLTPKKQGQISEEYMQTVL
Nuclear receptor subfamily 1 group I member 2 (Homo sapiens), sequence (O75469 whole entry, looked up): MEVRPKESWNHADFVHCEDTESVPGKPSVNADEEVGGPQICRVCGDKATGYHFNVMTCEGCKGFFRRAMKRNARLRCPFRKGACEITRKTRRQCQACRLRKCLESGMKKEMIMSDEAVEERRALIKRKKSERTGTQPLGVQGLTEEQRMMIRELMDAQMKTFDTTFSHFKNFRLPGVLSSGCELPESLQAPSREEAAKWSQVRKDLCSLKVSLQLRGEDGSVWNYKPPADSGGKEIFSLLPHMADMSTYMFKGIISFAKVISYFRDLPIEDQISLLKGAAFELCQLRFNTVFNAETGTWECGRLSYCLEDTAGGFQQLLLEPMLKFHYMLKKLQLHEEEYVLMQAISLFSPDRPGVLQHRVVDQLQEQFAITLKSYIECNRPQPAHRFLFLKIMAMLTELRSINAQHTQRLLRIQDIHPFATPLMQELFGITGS
Thyrotropin-releasing hormone receptor (Homo sapiens), sequence (P34981 whole entry, looked up): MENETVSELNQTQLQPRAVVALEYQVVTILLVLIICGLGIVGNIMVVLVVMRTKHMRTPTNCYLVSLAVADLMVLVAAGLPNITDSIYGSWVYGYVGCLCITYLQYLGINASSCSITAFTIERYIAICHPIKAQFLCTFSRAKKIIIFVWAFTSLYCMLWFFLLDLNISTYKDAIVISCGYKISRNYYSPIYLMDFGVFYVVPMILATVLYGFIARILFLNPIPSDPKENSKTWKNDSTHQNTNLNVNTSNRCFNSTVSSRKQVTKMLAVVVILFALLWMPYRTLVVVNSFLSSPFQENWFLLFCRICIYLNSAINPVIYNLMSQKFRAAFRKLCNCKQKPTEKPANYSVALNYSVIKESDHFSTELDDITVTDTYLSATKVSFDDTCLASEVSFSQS
Progesterone receptor (Homo sapiens), sequence (P06401 whole entry, looked up): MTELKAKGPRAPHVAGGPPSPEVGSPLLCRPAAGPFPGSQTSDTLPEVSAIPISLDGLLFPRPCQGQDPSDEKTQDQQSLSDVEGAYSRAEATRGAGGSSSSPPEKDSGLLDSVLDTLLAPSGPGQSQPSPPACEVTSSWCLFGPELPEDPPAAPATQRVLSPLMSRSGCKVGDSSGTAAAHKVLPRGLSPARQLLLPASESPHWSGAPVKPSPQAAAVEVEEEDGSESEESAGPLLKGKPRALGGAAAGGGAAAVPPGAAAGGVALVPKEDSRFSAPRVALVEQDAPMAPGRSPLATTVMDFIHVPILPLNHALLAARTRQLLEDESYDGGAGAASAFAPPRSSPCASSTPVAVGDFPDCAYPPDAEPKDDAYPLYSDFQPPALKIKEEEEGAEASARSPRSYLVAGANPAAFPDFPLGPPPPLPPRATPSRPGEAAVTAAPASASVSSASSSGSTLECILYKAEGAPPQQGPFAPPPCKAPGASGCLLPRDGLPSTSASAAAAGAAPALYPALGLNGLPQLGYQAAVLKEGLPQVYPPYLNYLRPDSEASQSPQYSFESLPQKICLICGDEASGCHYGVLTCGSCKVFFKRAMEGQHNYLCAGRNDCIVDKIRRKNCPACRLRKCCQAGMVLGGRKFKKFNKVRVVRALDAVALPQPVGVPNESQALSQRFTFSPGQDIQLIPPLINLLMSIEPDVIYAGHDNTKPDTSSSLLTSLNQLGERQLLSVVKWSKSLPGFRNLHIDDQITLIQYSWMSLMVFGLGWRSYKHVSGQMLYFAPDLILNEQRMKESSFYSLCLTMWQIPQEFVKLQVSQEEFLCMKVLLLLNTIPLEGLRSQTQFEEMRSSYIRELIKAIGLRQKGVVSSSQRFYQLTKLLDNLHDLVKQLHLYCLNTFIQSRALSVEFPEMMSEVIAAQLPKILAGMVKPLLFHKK

O=[N+]([O-])CCO
inactive: Potency [1] | Potency [2] | Potency [3] | Potency [4] | Potency [5] | outcome [6] | Potency [7] | outcome [8] | Potency [9] | outcome [10] | Potency [11] | outcome [12] | Potency [13] | outcome [14] | Potency [15]

Brc1c(Br)c(Br)c(Br)c(Br)c1Br
inactive: activity change, negative = inhibition [16] 0.318% [at 8.39 µM] | activity change, negative = cytotoxicity [1] 2.08% [at 8.39 µM] | activity change, negative = cytotoxicity [4] -1.74% [at 8.39 µM] | activity change, negative = cytotoxicity [5] 33% [at 8.39 µM] | viability change, negative = cytotoxic [6] -1.01% [at 6.97 µM] | activation [8] 3.82% [at 6.97 µM] | activity change, negative = cytotoxicity [11] 1.06% [at 8.39 µM] | caspase activation [12] 0.467% [at 8.39 µM] | activity change, negative = cytotoxicity [13] 1.28% [at 8.39 µM] | activity change, negative = cytotoxicity [15] 7.69% [at 8.39 µM] | activation [17] 1.3% [at 8.39 µM]

NCCOS(=O)(=O)O
inactive: outcome [16] | Potency [1] | Potency [2] | Potency [5] | outcome [6] | outcome [8] | Potency [9] | outcome [10] | Potency [11] | outcome [12] | Potency [13] | outcome [14] | Potency [15] | Potency [17]

N=C(N)[Se]
inactive: outcome [16] | Potency [2] | Potency [4] | Potency [5] | outcome [6] | Potency [7] | outcome [8] | Potency [11] | outcome [12] | Potency [13] | outcome [14] | Potency [15]

Oc1ccc(Cc2ccc(O)cc2)cc1
inactive: outcome [16] | Potency [1] | Potency [2] | Potency [4] | outcome [6] | Potency [7] | outcome [8] | Potency [11] | outcome [12] | Potency [13] | outcome [14] | Potency [15]

CCOc1cc(OP(=S)(OC)OC)nc(CC)n1
inactive: Potency [1] | Potency [2] | Potency [3] | Potency [4] | Potency [5] | outcome [6] | Potency [7] | outcome [8] | Potency [9] | outcome [10] | Potency [11] | outcome [12] | Potency [13] | outcome [14] | Potency [15]

NC1(c2ccccc2)CCCCC1
inactive: outcome [16] | Potency [1] | Potency [2] | Potency [4] | outcome [6] | Potency [7] | outcome [8] | Potency [9] | outcome [10] | outcome [12] | Potency [13] | outcome [14] | Potency [15] | Potency [17]

O=C(O)C(F)(F)C(F)(F)C(F)(F)C(F)(F)C(F)(F)C(F)(F)F
inactive: outcome [16] | Potency [1] | Potency [3] | outcome [6] | Potency [7] | outcome [8] | Potency [9] | outcome [10] | Potency [11] | outcome [12] | Potency [13] | outcome [14] | Potency [15] | Potency [17]
active: Potency [4] 48.6 µM | Potency [5] 27.3 µM

BrCc1ccc(Br)cc1
inactive: outcome [16] | Potency [1] | Potency [2] | Potency [5] | outcome [6] | Potency [7] | outcome [8] | Potency [9] | outcome [10] | Potency [11] | outcome [12] | Potency [13] | Potency [15] | Potency [17]

C=CC(=O)OCCN(C)C
inactive: Potency [1] | Potency [2] | Potency [3] | Potency [4] | Potency [5] | outcome [6] | outcome [8] | Potency [11] | outcome [12] | Potency [13] | outcome [14] | Potency [15] | Potency [17]
